About 410 targets per protein were measured; listed, in parts, are those with the strongest signals and a random draw of the rest.
Experiments:
Assay in all cases: glycan array binding signal (z-score within array); higher = stronger binding
Details in all cases: glycan notation: IUPAC condensed, linker removed; mutation: E227G
Gal6S(b1-4)Glc6S = molecular target: Gal6S(b1-4)Glc6S
In short: (§1)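 The Consortium for Functional Glycomics database supplied 3228 glycan arrays, of which those lacking an available protein sequence were dropped. The binding signal, a within-array Z-score, was averaged across arrays of the same protein sequence and across linkers. Negative scores can be read as non-binding.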

Gal6S(b1-4)GlcNAc6S = molecular target: Gal6S(b1-4)GlcNAc6S
In short: as §1

[1] = molecular target: GalNAc(b1-4)GlcNAc(b1-2)Man(a1-3)[GalNAc(b1-4)GlcNAc(b1-2)Man(a1-6)]Man(b1-4)GlcNAc(b1-4)GlcNAc
In short: as §1

GalNAc(b1-6)GalNAc = molecular target: GalNAc(b1-6)GalNAc
In short: as §1

[2] = molecular target: GalNAc3S(b1-4)[Fuc(a1-3)]GlcNAc
In short: as §1

Glc(a1-4)Glc = molecular target: Glc(a1-4)Glc
In short: as §1

GlcA(b1-3)Gal = molecular target: GlcA(b1-3)Gal
In short: as §1

[3] = molecular target: GlcNAc(b1-2)Man(a1-3)[GlcNAc(b1-4)][GlcNAc(b1-2)Man(a1-6)]Man(b1-4)GlcNAc(b1-4)[Fuc(a1-6)]GlcNAc
In short: as §1

GlcNAc(b1-3)Gal(b1-4)Glc = molecular target: GlcNAc(b1-3)Gal(b1-4)Glc
In short: as §1

[4] = molecular target: GlcNAc(b1-3)Gal(b1-4)GlcNAc(b1-3)Gal(b1-4)GlcNAc(b1-2)Man(a1-3)[GlcNAc(b1-3)Gal(b1-4)GlcNAc(b1-3)Gal(b1-4)GlcNAc(b1-2)Man(a1-6)]Man(b1-4)GlcNAc(b1-4)[Fuc(a1-6)]GlcNAc
In short: as §1

[5] = molecular target: GlcNAc(b1-3)Gal(b1-4)GlcNAc(b1-3)GalNAc
In short: as §1

[6] = molecular target: GlcNAc(b1-3)Gal(b1-4)GlcNAc(b1-6)[GlcNAc(b1-3)]Gal(b1-4)GlcNAc
In short: as §1

[7] = molecular target: GlcNAc(b1-4)Gal(b1-4)GlcNAc
In short: as §1

[8] = molecular target: GlcNAc(b1-4)GlcNAc(b1-4)GlcNAc
In short: as §1

[9] = molecular target: GlcNAc(b1-4)GlcNAc(b1-4)GlcNAc(b1-4)GlcNAc(b1-4)GlcNAc
In short: as §1

GlcNAc(b1-6)GalNAc = molecular target: GlcNAc(b1-6)GalNAc
In short: as §1

[10] = molecular target: Kdn(a2-3)Gal(b1-4)[Fuc(a1-3)]GlcNAc
In short: as §1

[11] = molecular target: Man(a1-2)Man(a1-3)[Man(a1-2)Man(a1-6)]Man
In short: as §1

[12] = molecular target: Man(a1-2)Man(a1-3)[Man(a1-6)]Man(a1-6)[Man(a1-2)Man(a1-3)]Man(b1-4)GlcNAc(b1-4)GlcNAc
In short: as §1

Man(a1-3)[Man(a1-6)]Man = molecular target: Man(a1-3)[Man(a1-6)]Man
In short: as §1

[13] = molecular target: Man(a1-3)[Man(a1-6)]Man(a1-6)[Man(a1-3)]Man
In short: as §1

Neu5Ac(a2-3)Gal = molecular target: Neu5Ac(a2-3)Gal
In short: as §1

[14] = molecular target: Neu5Ac(a2-3)Gal(b1-3)GlcNAc(b1-2)Man(a1-3)[Neu5Ac(a2-3)Gal(b1-3)GlcNAc(b1-2)Man(a1-6)]Man(b1-4)GlcNAc(b1-4)GlcNAc
In short: as §1

[15] = molecular target: Neu5Ac(a2-3)Gal(b1-3)GlcNAc(b1-3)Gal(b1-4)GlcNAc
In short: as §1

[16] = molecular target: Neu5Ac(a2-3)Gal(b1-4)GlcNAc
In short: as §1

[17] = molecular target: Neu5Ac(a2-3)Gal(b1-4)GlcNAc(b1-2)Man(a1-3)[Neu5Ac(a2-3)Gal(b1-4)GlcNAc(b1-2)Man(a1-6)]Man(b1-4)GlcNAc(b1-4)GlcNAc
In short: as §1

[18] = molecular target: Neu5Ac(a2-3)Gal(b1-4)GlcNAc(b1-3)Gal(b1-4)GlcNAc(b1-2)Man(a1-3)[Neu5Ac(a2-3)Gal(b1-4)GlcNAc(b1-3)Gal(b1-4)GlcNAc(b1-2)Man(a1-6)]Man(b1-4)GlcNAc(b1-4)GlcNAc
In short: as §1

[19] = molecular target: Neu5Ac(a2-3)Gal(b1-4)[Fuc(a1-3)]GlcNAc(b1-3)Gal(b1-4)GlcNAc
In short: as §1

[20] = molecular target: Neu5Ac(a2-3)Gal(b1-4)[Fuc(a1-3)]GlcNAc(b1-6)[Gal(b1-3)]GalNAc
In short: as §1

[21] = molecular target: Neu5Ac(a2-3)[GalNAc(b1-4)]Gal(b1-4)GlcNAc
In short: as §1

B1: Epa1-NP-mutant-E227G (Candida glabrata), Q6VBJ0 (protein)
chain: MILNPALFLNKCVCIYTTLILLLLTNGGYATSSNDISLASKDPTTFPLGCSPDITTPKKGLSMELYSYDFRKKGSYPCWDAAYLDPNYPRTGYKSHRLLAKVDGVTGNINFYYHATKGCTPQLGHLPASYNYPKPLTMTNFTMLLYGYFRPKVTGFHTFTISADDLLFVNFGAGNAFDCCRRDSSADHFGNYQAYAIWGSKTAKDELTVHLDAGVYYPIRLFYNNRGYDGALSFTFKTESNENTVSDFSEYFFSLDDTEEGCPGLISYDSSCASVKTSKIIGIDYHTETPNENLVPITKTIYHLGIPCTGTTTTPLCGSGFYDPLANKCVTINTSSTSSVTKTTSHTTSKEVSFHSSISSQKTLIPKSIPSPYGPIKSQSIPTEMETSSEISSSEYAFSDVISTPSHSPYTKKHSSLNSSSYTSTVIHSLTSYSISQGIFSTSLSEQNITSKSSTDKFSTATSMSNNITQSSIIISQFSTNNENYTTTSMHTSSDKISTETLNNSISTTTSILFSNSSTILKNNTTIISSDKDTHYHPVNPTIVCSTNKTEIICASITQPSISNSNNHWSSSVLKFNSTTVRSTLPSSAGSNETSINVPFSSSTESNTSTSSTSTSNSKMVRSTLPSSAGSNETSISVPFSSSTESNTSTSSTSTSNSKMVRSTLPSSAGSNETSINVPFSSSTESNTSTSSTSTSNSKTVRSTPFSSAGIIMTSLSQRNNKSASSYASSNSKCYNTADSCRKVHSTPSYLLTSSYTSEGVDYDCSLVSTKLKINDTNCVNNKHTTKSCLKTSVTTTIPTLEIKTARKSSSNTIGLHSYPTSSPNKSISSAPIIGYISSFKTIKTASPSYQTSDLTTITTITSLNNPGSTAVENTHESNDKSRKTSSNDISSKHSVIKETKDAVESSNKSHQTNTLKCSSIIIASSSHNSYESLGGTTLTLTLSKVYSPQNNDTLPFLEISEVNPSRTVLPESSKMMQYLTSTEERNKTARNTIATNIVSISTFHFEGEGNAIRMGYTQLLLMLIGIIVMNIGT
glycan array binding signal (z-score) (Gal6S(b1-4)Glc6S): 13
glycan array binding signal (z-score) (Gal6S(b1-4)GlcNAc6S): 12.7
glycan array binding signal (z-score) [1]: -0.164
glycan array binding signal (z-score) (GalNAc(b1-6)GalNAc): -0.146
glycan array binding signal (z-score) [2]: -0.117
glycan array binding signal (z-score) (Glc(a1-4)Glc): -0.175
glycan array binding signal (z-score) (GlcA(b1-3)Gal): -0.114
glycan array binding signal (z-score) [3]: -0.217
glycan array binding signal (z-score) (GlcNAc(b1-3)Gal(b1-4)Glc): -0.256
glycan array binding signal (z-score) [4]: 0.132
glycan array binding signal (z-score) [5]: -0.16
glycan array binding signal (z-score) [6]: -0.203
glycan array binding signal (z-score) [7]: -0.157
glycan array binding signal (z-score) [8]: -0.161
glycan array binding signal (z-score) [9]: -0.177
glycan array binding signal (z-score) (GlcNAc(b1-6)GalNAc): -0.071
glycan array binding signal (z-score) [10]: -0.097
glycan array binding signal (z-score) [11]: -0.26
glycan array binding signal (z-score) [12]: -0.291
glycan array binding signal (z-score) (Man(a1-3)[Man(a1-6)]Man): -0.126
glycan array binding signal (z-score) [13]: -0.162
glycan array binding signal (z-score) (Neu5Ac(a2-3)Gal): -0.003
glycan array binding signal (z-score) [14]: 0.018
glycan array binding signal (z-score) [15]: -0.256
glycan array binding signal (z-score) [16]: -0.195
glycan array binding signal (z-score) [17]: -0.236
glycan array binding signal (z-score) [18]: -0.191
glycan array binding signal (z-score) [19]: -0.14
glycan array binding signal (z-score) [20]: -0.043
glycan array binding signal (z-score) [21]: -0.209

From the supplement of paper PMC8728848
